# Screening data as filed in PubChem BioAssay.
# SMARCA2 activ: activators of SMARCA2 function | actives 1% (n = 370,000) | activation, % at 9.1 µM | MG213 cells, MMTV-luciferase reporter, dexamethasone, overnight; in the data active = activation above about 7.8%;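 note: 0% = vehicle wells and 100% = reference activator wells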
# esBAF inh: SWI/SNF esBAF complex inhibition; reporter increase, % at 12.5 µM; AID 602393; actives 2% (n = 350,000); mouse ES cells, Bmi1-luciferase knock-in reporter, 24 h; 100% = twice the neutral-well signal; in the data active = activation above about 40%;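 note: 0% = median of the plate's neutral control wells and 100% = double that signal; a rise in the Bmi1 reporter signal indicates esBAF inhibition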
# GRIN3A LBD mod: modulators (binders) of human NR3A ligand-binding domain | NR3A LBD differential scanning fluorimetry, Tm shift; 0% = protein alone, 100% = glycine-bound protein | AID 1259313 | Tm shift relative to glycine control, % at 25 µM | actives 2.5% (n = 340,000);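 active = melting temperature shift of at least 10% of the positive control shift, at one fixed dose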
# Vif imaging: blocks HIV Vif function; HEK293T cells, Vif self-association by quenched fluorescence, imaging, 24 h; inhibition, % at 7.49 µM; actives 0.35% (n = 340,000); in the data active = inhibition above about 50%, passing the limit was not always enough
# NadD inh: inhibitors of Staphylococcus aureus NadD; purified NadD enzyme, colorimetric absorbance read-out; inhibition, % at 20 µM; actives 0.78% (n = 360,000); AID 602399; in the data active = inhibition above about 26%
# SKN-1 inh: inhibitors of C. elegans SKN-1; C. elegans VP596 Pgst-4::GFP/RFP ratio, acrylamide-induced, 24 h; inhibition, % at 21.8 µM; actives 0.49% (n = 360,000);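 active = interference check ratio from 0.5 to 1.5 plus GFP to RFP signal ratio inhibition reaching or exceeding a fixed threshold, cut at about 30% in these data, passing the limit was not always enough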
# * = called active by the depositor; nt = not tested or not shown. Shown are actives, neighbours in structure and some others; about 5.2% of the full set was active somewhere.
SMILES,SMARCA2 activ,esBAF inh,GRIN3A LBD mod,Vif imaging,NadD inh,SKN-1 inh
CCOC(=O)Cn1c(=NC(=O)CSC(C)=O)sc2ccccc21,0.2,-5.8,0.2,0.4,-3.3,1.6
Cc1ccc(C(=O)Nc2nc3ccc(S(C)(=O)=O)cc3s2)o1,1.2,36.0,0.5,0.9,-1.3,13.2
N#CCSc1nnc(COc2ccc3ccccc3c2)o1,1.1,3.8,15.0*,-4.6,-5.8,4.6
COc1cc(-c2cc(C(=O)Nc3ccc(S(N)(=O)=O)cc3)c3ccccc3n2)cc(OC)c1OC,-1.7,32.5,0.6,-0.9,16.5,12.7
CN(/N=C/c1ccc(Br)o1)C1=NS(=O)(=O)c2ccccc21,-5.7,1.6,16.2*,12.1,-1.5,7.9
CC(NC(=O)Nc1nnc(C(F)(F)F)s1)(C(F)(F)F)C(F)(F)F,-9.3,-41.8,1.5,-13.1,-3.1,32.4*
Cc1ccc(S(=O)(=O)Nc2cccc3c2O[C@@H](CN(C)Cc2ccccc2)[C@H](C)CN([C@H](C)CO)C3=O)cc1,nt,-2.8,nt,nt,nt,nt
CCSc1nnc(NC(=O)c2cc3c(s2)CCCC3)s1,-0.6,54.4*,4.2,nt,-2.4,0.3
CCc1ccc(OC2(C)CCN(Cc3ccccc3OC(F)F)C2)cc1 (stereo unspecified),-4.9,-5.3,nt,73.3*,-7.0,11.1
CCc1cccc(NC(=O)Nc2cccs2)c1,6.3,58.7*,7.3,10.7,-3.1,10.9
CCCCNC(=O)C1CC(c2cccc(F)c2)=NO1 (stereo unspecified),5.7,84.8*,2.5,-7.8,0.2,19.7
OC[C@@H]1[C@@H](c2ccc(Cl)cc2)C(c2cccc(Cl)c2)=NN1c1ccccc1,-4.0,-5.9,31.2*,-7.3,10.4,16.4
COCc1cn(CC[C@H]2CC[C@@H](NC(=O)Nc3ccc4c(c3)OCO4)[C@@H](CO)O2)nn1,nt,-2.4,nt,nt,nt,nt
O=C(O)c1ccc(S(=O)(=O)c2ccc3c(c2)C(=O)N(NC(=O)c2ccccc2)C3=O)cc1,1.3,-4.0,23.0*,-0.7,0.1,-12.8
COc1cc(C2c3c(-c4cc(Cl)c(C)cc4O)n[nH]c3C(=O)N2Cc2cccnc2)ccc1O (stereo unspecified),2.4,-9.9,-15.5,15.1,14.1,-7.1
COc1cccc(OCc2nc3ccccc3c(=O)n2N)c1,nt,46.6*,-0.8,0.7,-3.1,2.0
O=[N+]([O-])c1ccc(C(O)CSC(=S)N2CCCCC2)cc1 (stereo unspecified),3.9,45.1*,0.6,5.1,-10.8,-6.8
CN1CCN(C(=O)C[C@H]2CC[C@H]3[C@@H](COC[C@H](O)CN3CC3CC3)O2)CC1,nt,-3.8,nt,nt,nt,nt
COc1ccc(NC(=O)N(C)C[C@H]2Oc3c(NC(=O)Nc4ccc5c(c4)OCO5)cccc3C(=O)N([C@@H](C)CO)C[C@@H]2C)cc1,nt,-1.8,nt,nt,nt,nt
COc1cc(F)cc(-c2ccc3c(c2)c(-c2cccs2)c(-c2cc(OC)cc(OC)c2)n3C)c1,-0.2,-9.7,0.0,-4.7,16.0,12.0
COc1ccc([N+](=O)[O-])cc1NC(=O)C1CCCCC1C(=O)O (stereo unspecified),-0.5,nt,18.0*,2.0,0.0,-3.5
C[C@@H]1CN([C@@H](C)CO)C(=O)Cc2cc(NC(=O)C3CCCCC3)ccc2O[C@@H]1CN(C)S(=O)(=O)c1cn(C)cn1,nt,-3.6,nt,nt,nt,nt
CCOC(=O)C1(Cc2cccc(Cl)c2)CCCN(C(=O)c2cccnc2)C1 (stereo unspecified),-2.1,3.7,-2.5,-2.3,4.8,8.9
Cc1ccc(NC(=S)NNc2ccc([N+](=O)[O-])cc2S(=O)(=O)Nc2ccccc2C(=O)O)cc1C,-1.7,nt,26.1*,8.9,13.4,-5.2
CCSc1ccc(NC(=O)c2cccnc2)cc1,-2.5,36.8,7.0,33.0,-1.4,-2.3
SMILES,SMARCA2 activ,esBAF inh,GRIN3A LBD mod,Vif imaging,NadD inh,SKN-1 inh
Cc1cc(-c2cccs2)c2c(N)c(C(=O)c3ccc4c(c3)OCO4)sc2n1,-2.3,nt,20.6*,2.6,6.8,-24.5
C[C@H]1CN([C@@H](C)CO)C(=O)c2cc(N(C)C)ccc2O[C@@H]1CN(C)Cc1ccc(-c2ccccc2)cc1,nt,5.6,nt,nt,nt,nt
CC(/C=N/NC(=O)c1cc(C2CC2)[nH]n1)=C\c1ccccc1,-1.6,nt,-7.7,14.1,0.1,12.0
C[C@H](CO)N1C[C@H](C)[C@H](CN(C)S(=O)(=O)c2cccc(F)c2)Oc2ncc(C#CC3CCCCC3)cc2C1=O,nt,-1.2,nt,nt,nt,nt
Cc1ccsc1/C=C1\SC(N)=NC1=O,3.3,nt,-0.1,-1.4,-7.0,22.1
CCOC(=O)CN1C(=O)S/C(=C/c2ccc3c(c2)n(C)c(=O)n3C)C1=O,-0.8,45.8*,-2.5,3.4,-0.1,0.3
NC(=O)c1ccc(NC(=O)c2ccc(COc3ccccc3Br)cc2)cc1,-0.5,5.1,22.1*,-2.5,4.2,0.4
COc1cccc(OC)c1C(=O)Nc1nc(-c2ccccc2)cs1,-0.8,-2.1,1.6,-1.5,10.6,0.2
O=C1C=C(c2ccc3[nH]ccc3c2)C[C@@H](c2ccc(Cl)cc2)C1,-1.8,6.0,21.6*,-7.6,-9.1,7.1
CSc1ccc(/C=C/C(=O)c2c(O)cc(C)oc2=O)cc1,3.9,54.3*,-3.9,2.3,2.4,9.1
N#Cc1ccccc1NC(=O)CC1c2ccccc2Oc2ccccc21,-0.6,nt,13.1*,0.9,-8.7,-0.5
C[C@@H]1CN([C@H](C)CO)C(=O)c2cc(NS(C)(=O)=O)ccc2O[C@H]1CN(C)Cc1ccc2c(c1)OCO2,nt,-1.1,nt,nt,nt,nt
Cc1ccc(C(=O)Nc2sc3c(c2C(=O)NCc2ccco2)CCCC3)cc1,-0.6,nt,1.7,-0.4,3.1,-6.1
Cc1ccc(S(=O)(=O)N2Cc3ccccc3CC2C(=O)Nc2ccc3c(c2)OCO3)cc1 (stereo unspecified),-1.1,66.2*,-4.4,nt,23.4,-9.7
O=C1C(=Cc2ccccn2)CCc2ccccc21,7.3,63.7*,nt,7.1,-5.6,38.7*
COc1ccc(NC(=S)NC(=NS(=O)(=O)c2ccc(Cl)cc2)c2ccccc2)cc1,-1.0,112.9*,4.7,4.0,0.6,-13.9
COC(=O)C[C@H]1C=C[C@@H](NS(=O)(=O)c2ccc(OC)cc2)[C@@H](CO)O1,nt,-3.1,nt,nt,nt,nt
c1ccc(CSc2nnc(-c3cccs3)o2)cc1,0.5,47.4*,-1.1,26.6,-4.1,61.2*
COc1ccc(N(C)C(=O)c2cnc(N3CCN(c4ncccn4)CC3)c3ccccc23)cc1,-0.6,-2.3,768.9*,-18.7,0.2,13.4
Cc1ccccc1OCc1nnc2c3cnn(C)c3ncn12,-0.1,54.2*,5.0,nt,-1.0,3.5
CCCN1[C@@H]2Cn3c(ccc(C4=CCCCC4)c3=O)[C@H]1[C@@H](C(=O)N1CCc3ccccc3C1)[C@@H]2CO,nt,-2.0,nt,nt,nt,nt
O=C(Nc1ccccn1)c1ccc([N+](=O)[O-])o1,nt,nt,-0.3,1.3,-1.1,-0.9
